Assay outcomes deposited in PubChem BioAssay by National Center for Advancing Translational Sciences (NCATS).
Sm TGR inh: S. mansoni TGR enzyme inhibition. Potency, µM (titrated, usually from 114 µM), inactives show at the top dose activity change, negative = inhibition, actives largely listed as inhibitors. purified TGR, DTNB reduction, TNB absorbance 405 nm. AID 485364. 3% of 360,000 active; further: on the % scale 0 is the no-effect control and ±100 the full control effect; nearly all actives have a fitted effect of over 60% in size
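Kinetic colorimetric format: TGR-catalysed, NADPH-driven DTNB reduction monitored via TNB absorbance. Enzyme dispensed at 20 nM; compound exposure 15 min at room temperature before reaction start.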
AmpC inh detg: AmpC beta-lactamase inhibition with detergent present; AmpC hydrolysis of nitrocefin, absorbance 480 nm, 0.01% Triton; 0.041% of 370,000 active; Potency, µM (highest dose often 114 µM), for the others: at the highest dose activity change, negative = inhibition, most hits filed as inhibitors; P00811; AID 485294;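 further: 0% = no-compound wells and -100% = no-enzyme wells; nearly all actives have a fitted effect of over 25% in size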
Target sequence (P00811 whole entry, looked up): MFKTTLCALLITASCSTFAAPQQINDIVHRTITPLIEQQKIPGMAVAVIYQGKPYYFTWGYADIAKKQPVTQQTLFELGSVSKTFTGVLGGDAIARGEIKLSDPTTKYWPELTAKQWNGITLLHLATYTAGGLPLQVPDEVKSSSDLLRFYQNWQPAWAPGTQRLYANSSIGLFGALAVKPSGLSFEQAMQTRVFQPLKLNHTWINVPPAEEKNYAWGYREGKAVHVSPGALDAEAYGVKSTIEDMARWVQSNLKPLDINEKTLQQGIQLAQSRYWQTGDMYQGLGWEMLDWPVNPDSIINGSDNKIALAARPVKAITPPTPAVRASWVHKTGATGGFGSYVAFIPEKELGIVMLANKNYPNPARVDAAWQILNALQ
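20 mM phosphate pH 7.0 + 0.01% (detergent screen) or 0.0001% Triton X-100; 5.3 nM AmpC reagent; cpd preinc 15 min RT; nitrocefin (800 uM stock) to start; A480 q20 s × 4 min; Activity was normalised to no-enzyme and no-compound control wells.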
Pf growth 48h: P. falciparum growth inhibition at 48 hours (one generation); 5.9% of 310,000 active; Potency, µM (highest dose often 28.7 µM), inactives show at the highest dose activity change, negative = inhibition, usual class: inhibitors; P. falciparum luciferase growth in erythrocytes, 48 h; further: on the % scale 0 is the no-effect control and ±100 the full control effect
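Growth was read as firefly luciferase luminescence after a 48 h, 37 C, 5% CO2 exposure of compounds to reporter-bearing P. falciparum cultures (0.1% parasitemia, 2% hematocrit final) in Albumax-supplemented RPMI 1640.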
SARS PLP yeast: SARS-CoV PLP inhibition in yeast. S. cerevisiae expressing SARS-CoV PLpro, growth rescue. Potency, µM (series often up to 32.9 µM), for the others: at the top dose activity, positive = growth rescue, usual class: activators. 0.19% of 330,000 active. AID 485353; calls by dose curve; further: 0% is about no effect; nearly all actives have a fitted effect of over 55% in size
AmpC inh no detg: blocks E. coli AmpC beta-lactamase in detergent-free assay; P00811; AmpC nitrocefin hydrolysis, absorbance 480 nm, 0.0001% Triton; 0.52% of 330,000 active; Potency, µM (doses to about 57.1 µM), without a hit: top-dose activity change, negative = inhibition, usual class: inhibitors;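 further: plate controls were no compound for no effect and no enzyme for full effect; nearly all actives have a fitted effect of over 20% in size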
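AmpC (5.3 nM in the dispensed reagent) in 20 mM phosphate pH 7.0 with 0.01% (detergent screen) or 0.0001% Triton X-100 was preincubated with compounds for 15 min at room temperature. Nitrocefin was then added from an 800 uM solution, and hydrolysis was followed at 480 nm.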
Pf growth 96h: P. falciparum growth inhibition at 96 hours; P. falciparum luciferase reporter growth, 96 h; Potency, µM (doses to about 28.7 µM), for the others: at the top dose activity change, negative = inhibition, usual class: inhibitors; 6.9% of 320,000 active; AID 504834; further: on the % scale 0 is the no-effect control and ±100 the full control effect
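Two-generation exposure (96 h) targets delayed-death phenotype. Reporter parasites carrying integrated firefly luciferase, in red cells at 2% hematocrit and 0.05% parasitemia final, kept at 37 C, 5% CO2; luminescence loss indicates inhibition.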
Starred values were filed as active, the others as inactive; ? = inconclusive; . = no result shown. Hits are enriched below; roughly 12% of the tested compounds scored in any of these assays. Unless noted, the call rests on the fitted dose curve; in most records, active means well fitted curve in the direction sought with a large enough effect; inconclusive means small, poorly fitted or top-dose-only effect, or another doubt; inactive means no such curve, though single readings can be large; an effect the other way counts as inactive or inconclusive. Potency means the concentration at half of the fitted maximal effect.

SMILES | Sm TGR inh | AmpC inh detg | Pf growth 48h | SARS PLP yeast | AmpC inh no detg | Pf growth 96h
CCCCNC(=O)c1onc(CSc2nc3ccccc3[nH]2)c1C(=O)NCCCC | 6% | -14% | 1.5µM* | 0% | -34% | 3.3µM*
CCOC(=O)Nc1ccc2c(c1)N(C(=O)N(CC)CC)c1ccccc1CC2 | -1% | -12% | 12µM* | -134% | 63% | ?
COc1ccc2c(Sc3ccc(C)cc3)c(C(=O)NCCc3ccccc3)[nH]c2c1 | -4% | 25% | . | . | . | .
CCc1cc(=O)oc2cc(C)c(CN3CCCC(C)C3)c(O)c12 (centres undefined) | ? | -10% | 2.1µM* | 3% | -58% | ?
COc1ccc(CCN(C)CCCN2CC(c3ccccc3)CC2=O)cc1OC (centres undefined) | -17% | -8% | -1% | 0% | -2% | ?
COc1ccc(CCNC(=O)CCn2c(=O)[nH]c3cc(OC)c(OC)cc3c2=O)cc1OC | -30% | 7% | ? | 7% | -22% | 3%
CC(C)(C)C(=O)CN1C(=O)NC(c2ccccc2)(c2ccccc2)C1=O | 1% | -11% | ? | 6% | -14% | ?
CCCCN1Cc2cc(C(=O)c3cc(F)ccc3O)cnc2NC1=O | -10% | -14% | ? | 3% | -20% | 13%
CCCCC(=O)N1CCN(c2nc3ccc(F)cc3s2)CC1 | -9% | -10% | 167% | 0% | 13% | -18%
CCOC(=O)c1c(C)[nH]c(C)c1S(=O)(=O)Nc1ccc(CN2CCCCC2)cc1 | 0% | 1% | ? | 3% | -19% | 5.9µM*
CN(C)c1ccc2nc3c(=O)[nH]c(=O)nc-3n(CC(O)C(O)C(O)CO)c2c1 (centres undefined) | 9% | 3% | 4.1µM* | -5% | -12% | 44%
N=c1sccn1CC(=O)Nc1ccc(Cl)cc1[N+](=O)[O-] | 40µM* | 5% | 20% | 0% | -20% | 25%
CCCN1Cc2cccc(C(=O)Nc3ccc(-c4nc5ccccc5[nH]4)cc3)c2C1=O | -24% | -9% | 2.3µM* | 8% | -30% | -13%
CCC(NC(=O)CCl)c1ccc(C)cc1 (centres undefined) | ? | 2% | 5.9µM* | 0% | -5% | 1.3µM*
O=C(COc1ccc(F)cc1)NNC(=O)Cn1ccc(C(F)(F)F)n1 | . | . | . | 0% | 0% | .
O=S(=O)(c1ccc(-c2ccon2)s1)N1CCN(c2ccncc2)CC1 | ? | 5% | 1.3µM* | 4% | 44% | 5%
CCCCN(C)C(=O)c1oc2ccc(S(=O)(=O)N3CCCCCC3)cc2c1C | -2% | 2% | ? | -14% | 70% | ?
COC(=O)c1nn(-c2ccc3c(c2)CCN3C(C)=O)cc1O | -1% | -12% | 1.3µM* | -9% | -12% | 33%
COc1ccc(-c2nnc(C3CCN(S(=O)(=O)c4cccc(Cl)c4)CC3)o2)cc1 | -11% | -8% | . | . | . | .
COC(=O)[C@]1(C)CCC[C@@]2(C)C3CC[C@@]4(C)C[C@]3(CCC21)CC(=O)N4Cc1ccc(OC)cc1 (some centres undefined) | -3% | 5% | 1.7µM* | 0% | 65% | 1.5µM*
CCCN(CCC)C(=O)Cc1coc2ccc3ccccc3c12 | 0% | 3% | 12µM* | 9% | -3% | .
NC(=O)c1c(NC(=O)CN2CCCC2)sc2c1CCCC2 | 0% | -15% | 23% | 2% | 46% | 12µM*
Cc1cc(N/N=C/c2ccc(N(C)C)cc2)c2ccccc2n1 | 1% | -6% | 24% | -6% | 0% | 44%
Cc1cccc(NC(=O)CSc2cn(CC(=O)N3CCOCC3)c3ccccc23)c1C | 4% | 15% | . | . | . | .
O=C(/C=C/c1ccco1)NCC1OCCc2ccccc21 (centres undefined) | 0.5µM* | 2% | 8% | -2% | -11% | 20%
COc1ccc(S(=O)(=O)N2CCCCC2)cc1NS(=O)(=O)c1ccc(CNC(C)=O)cc1 | . | . | . | -47% | -1% | .
